Most compounds without a hit are left out; they make up all but 21% or so of the library.
AMA1-RON2 inh = qHTS for Inhibitors of AMA1-RON; Towards Development of Antimalarial Drug Lead: Primary Screen; Potency, µM (top dose mostly 58.2 µM), usual class: inhibitors; AlphaScreen AMA1-biotinylated RON2 peptide binding; Plasmodium falciparum AMA1 (3D7) - RON2 peptide interaction; 0.2% of 360,000 active; note: nearly all actives have a fitted effect of over 45% in size
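AMA1 (3D7) with his tag at 25 nM final met compounds first, then biotinylated RON2 peptide at 25 nM; detection used donor plus acceptor beads, 10 µg/mL apiece, read by AlphaScreen after 30 min at room temperature.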
Pf growth 48h = Primary qHTS for delayed death inhibitors of the malarial parasite plastid, 48 hour incubation; 5.9% of 310,000 active; P. falciparum luciferase growth in erythrocytes, 48 h; Potency, µM (highest dose often 28.7 µM), usual class: inhibitors
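Firefly luciferase activity from engineered P. falciparum reports growth; inhibitors lower the luminescent signal. Cultures contained 2% hematocrit erythrocytes at 0.1% final parasitemia.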
Pf growth 96h = Primary qHTS for delayed death inhibitors of the malarial parasite plastid, 96 hour incubation. P. falciparum luciferase reporter growth, 96 h. Potency, µM (top dose mostly 28.7 µM), actives largely listed as inhibitors. 6.9% of 320,000 active. AID 504834, 2011
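Erythrocytes infected with luciferase-expressing P. falciparum were dispensed at 2% hematocrit and 0.05% parasitemia (final), then incubated with compounds 96 hours at 37 C in 5% CO2. Luminescence after detection reagent addition reported growth.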
CHX counter = Cycloheximide Counterscreen for Small Molecule Inhibitors of Shiga Toxin; cell reporter, cycloheximide protein synthesis inhibition counterscreen; 12% of 300,000 active; max response, %; AID 2314, 2010; in the data active = max response mostly above about 13%, no sharp cut-off; inactive = mostly below about 14%; note: read at 38.3 µM for the half of the compounds with a filed dose
HCV inh = qHTS Assay for Inhibitors of Hepatitis C Virus (HCV) | Potency, µM (titrated, usually from 41.8 µM), most hits filed as inhibitors | 3.4% of 340,000 active | AID 651820, 2012 | Huh7.5.1 HCVcc-Cre infection, luciferase reporter, 44 h
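Cells seeded at 1,000/well and cultured 4 h, then compounds added followed by HCVcc-Cre virus (~0.5 moi). After 44 h further culture, luciferase substrate was added, plates held 15 min at room temperature, and luminescence read for 15 sec.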
Shiga toxin inh = A qHTS for Small Molecule Inhibitors of Shiga Toxin. Vero cells, Shiga toxin protein synthesis inhibition reporter. inhibition, % at 38.7 µM. 9.2% of 290,000 active; in the data active = inhibition mostly above about 28%, no sharp cut-off; inactive = mostly below about 43%
Large screens that a line does not name were inactive. Unless noted, calls come from the whole dose curve; as a rule, active = well fitted curve in the direction sought with a large enough effect; inconclusive = small, poorly fitted or top-dose-only effect, or another doubt; inactive = no such curve, though single readings can be large; an effect the other way counts as inactive or inconclusive.

COC(=O)C1CN(Cc2ccccc2)C(=O)C1=O (centres undefined)	none (no result: Pf growth 48h, Pf growth 96h, CHX counter, Shiga toxin inh)
CCC(=O)/C=C1/Sc2ccccc2N1CC	CHX counter 29, Shiga toxin inh 121
O=[N+]([O-])c1ccc(S(=O)(=O)Nc2ccc(-c3ccccc3)cc2)cc1	none (no result: Pf growth 48h, Pf growth 96h, CHX counter, HCV inh, Shiga toxin inh)
COc1cc(-c2nnc(NC(=O)c3ccc(S(=O)(=O)N4CCOCC4)cc3)o2)cc(OC)c1OC	none (no result: AMA1-RON2 inh, HCV inh)
Cc1cc(=O)oc2cc(NC(=O)c3ccc(OC(F)F)cc3)ccc12	CHX counter 21, Shiga toxin inh 43
CCCOc1ccc(CCC(=O)N/N=C/c2ccc([N+](=O)[O-])o2)cc1	Pf growth 48h inconclusive, Pf growth 96h 12µM, HCV inh inconclusive
Cc1ccc(N(Cc2ccccc2)C(=O)Cc2ccc(S(=O)(=O)N3CCOCC3)s2)cc1	Pf growth 48h 13.1µM, Pf growth 96h inconclusive, HCV inh inconclusive (no result: CHX counter, Shiga toxin inh)
O=C(NCCCC1CCCC1)C1CCC(=O)N(Cc2cccc(F)c2)C1 (centres undefined)	Pf growth 48h inconclusive
COc1ccc(-c2csc(NC(=O)c3ccc(S(C)(=O)=O)cc3)n2)cc1	CHX counter 32.8, HCV inh inconclusive, Shiga toxin inh 72.5
Cc1cccc(C)c1OCC(=O)Nc1ccc(N2CCOCC2)cc1	Pf growth 48h inconclusive, Pf growth 96h 1.5µM
Cc1ccc2nc3c(cc2c1)c(NC(=O)c1ccco1)nn3CC(C)C	Pf growth 48h inconclusive, Pf growth 96h inconclusive, HCV inh inconclusive
CCN(CC(=O)Nc1c(C(=O)OC)[nH]c2ccc(Cl)cc12)c1ccc2c(c1)OCO2	Pf growth 48h 13µM, Pf growth 96h inconclusive, HCV inh 11µM
Clc1ccc(-c2cn3c(n2)-c2ccccc2C3)cc1Cl	CHX counter 40, HCV inh inconclusive, Shiga toxin inh 64
Cc1cccc(OCCNC(=O)CCNS(=O)(=O)c2ccc3ccccc3c2)c1	Pf growth 48h inconclusive (no result: CHX counter, Shiga toxin inh)
CCc1cccc(NC(=O)C2CCCN2S(=O)(=O)c2ccc3c(c2)CC(C)N3C(C)=O)c1 (centres undefined)	Pf growth 48h 12µM, Pf growth 96h inconclusive
CCOC(=O)[C@@H]1[C@H]2COc3ccccc3[C@@H]2N2C(=O)N(c3ccc(OC)cc3)C(=O)[C@@]12C	none
CC(C)C(=O)NC(c1cccs1)c1cc([N+](=O)[O-])c2cccnc2c1O (centres undefined)	Pf growth 48h inconclusive, HCV inh inconclusive
CCOC(=O)C1=C(c2ccccc2)NC(SCC(=O)Nc2cccc(C)c2)=C(C#N)C1c1ccco1 (centres undefined)	Pf growth 48h 9.3µM, HCV inh inconclusive
CCn1c2ccccc2c2cc(NC(=O)N3CCCCC3)ccc21	none (no result: Pf growth 48h, Pf growth 96h, CHX counter, HCV inh, Shiga toxin inh)
CCOC(=O)c1[nH]c2ccc(Cl)cc2c1NC(=O)/C=C/c1ccc2c(c1)OCO2	none
COc1ccc(C(=O)NC2=NCCS2)cc1S(=O)(=O)N1CCCCC1C (centres undefined)	Pf growth 48h inconclusive, Pf growth 96h inconclusive
COCCNC(=O)/C(C#N)=C/c1c(N2CCN(c3cccc(Cl)c3)CC2)nc2c(C)cccn2c1=O	Pf growth 48h 13µM, Pf growth 96h inconclusive, HCV inh inconclusive
CC(C)N1CCN(Cc2c[nH]c3ccccc23)CC1CCO (centres undefined)	none
Cc1snc(SCC(=O)c2ccc(Cl)cc2)c1C#N	CHX counter 35, Shiga toxin inh 58
COc1ccc(N2CCN(C(=O)c3cc4cc(Cl)ccc4[nH]3)CC2)cc1	Pf growth 48h inconclusive, Pf growth 96h inconclusive, CHX counter 19
CCCOC(=O)c1ccccc1O	none (no result: AMA1-RON2 inh, CHX counter, HCV inh, Shiga toxin inh)
CCN(CC)S(=O)(=O)c1ccc(C(C)NC(=O)Cc2c[nH]c3ccccc23)cc1 (centres undefined)	Pf growth 48h inconclusive, Pf growth 96h inconclusive
O=C(c1cc2ccccn2n1)N1CCN(Cc2ccccc2)CC1	CHX counter 59 (no result: Pf growth 48h)
CN1C(=O)C(=Cc2coc3ccccc3c2=O)C(=O)N(C)C1=O	CHX counter 20.3
C=CCc1c(C)nc(C)nc1N/N=C/c1ccc(F)cc1	none (no result: Pf growth 48h)
O=C(NCC[C@H]1CC[C@H](NS(=O)(=O)c2ccccc2F)[C@@H](CO)O1)c1ccc(F)cc1	none (no result: Pf growth 48h, Pf growth 96h, CHX counter, HCV inh, Shiga toxin inh)
NNC(=O)CN1C(c2cccc(Cl)c2)=Nc2ccc(Br)cc2C1c1ccccc1 (centres undefined)	Pf growth 48h 1.9µM
COC(=O)c1ccc(-c2ccc(OC)c(C3C4C=CCC(C)C4C(=O)N3Cc3ccccc3)c2)cc1 (centres undefined)	none (no result: AMA1-RON2 inh, Pf growth 48h, Pf growth 96h, HCV inh)
CC(=O)c1c(C)nc2ccc(Br)cc2c1C(=O)O	none (no result: Pf growth 48h)
CCOC(=O)c1sc(NC(=O)C(C)C)c(C#N)c1C	none
COc1cccc(N/C=C/C(=O)c2ccc(Cl)cc2)c1	CHX counter 62.6, Shiga toxin inh 92.2
COc1ccc(C(=O)O/N=C(\N)c2ccccc2Cl)cc1OC	Pf growth 96h 5.22µM, CHX counter 33.2, HCV inh 10µM, Shiga toxin inh 158.8
CCCCn1c(N)c(N(CC(C)C)C(=O)CSc2ccccc2C)c(=O)[nH]c1=O	Pf growth 96h inconclusive (no result: CHX counter, Shiga toxin inh)
O=C(Cn1cnc2cc([N+](=O)[O-])ccc2c1=O)NCCc1ccc(Cl)cc1	HCV inh 14µM
COc1cccc(NC(=O)c2ccc(-c3ccc([N+](=O)[O-])cc3)o2)c1	Pf growth 48h inconclusive, Pf growth 96h inconclusive, CHX counter 18, Shiga toxin inh 70
O=C(C1CCN(S(=O)(=O)N2CCOCC2)CC1)N1CCc2ccccc21	Pf growth 96h inconclusive
COc1cc(C(=O)Nc2ccc(-n3cnnn3)c(C)c2)cc(OC)c1OC	Pf growth 96h inconclusive, HCV inh inconclusive
CCOc1ccc(C(=O)N(Cc2ccccc2)c2cccc(C)c2)cc1OC	HCV inh inconclusive
COc1ccc(CN2CC(C(=O)N3CC(C)CC(C)C3)CC2=O)cc1 (centres undefined)	Pf growth 96h 3.7µM
Cc1cc(C(=O)Nc2ccncc2)ccc1[N+](=O)[O-]	CHX counter 26.3, HCV inh inconclusive (no result: Pf growth 48h)
CCOC(=O)N1CCN(Cc2nc(CC3CC3)no2)CC1	CHX counter 27, Shiga toxin inh 34
COc1ccc(NC(=S)N2CCC(N(C)CC3CCCO3)CC2)cc1Cl (centres undefined)	Pf growth 96h 6.6µM
Cc1ccc(N(C)S(=O)(=O)c2cccc(C(=O)NC3CC(C)(C)NC(C)(C)C3)c2)cc1	Pf growth 48h inconclusive, Pf growth 96h inconclusive, HCV inh inconclusive (no result: CHX counter, Shiga toxin inh)
COc1ccc(NS(=O)(=O)c2ccc(N3CCOCC3)c(NC(=O)c3ccc(OC)cc3)c2)cc1	Pf growth 96h 12µM, HCV inh inconclusive
O=C1/C(=C\c2ccc(O)c(O)c2)N=C2CCCCCN12	CHX counter 17, Shiga toxin inh 106
O=C(CCC(=O)N1CCN(c2ccccc2F)CC1)N1CCN(c2ccc(F)cc2)CC1	Pf growth 96h inconclusive, HCV inh inconclusive
O=C(O)c1ccc(SCc2ccccc2)nc1	none (no result: Pf growth 48h, Pf growth 96h, CHX counter, Shiga toxin inh)
